Reference: PubChem BioAssay (EPA / NIEHS)
Activity calls are given as the source filed them. How the source made its calls: active means hit-call score of the fitted dose curve at least 0.9, where 1 is the maximum; inactive means score below 0.9.

Columns and labels:
[1] = BSK_3C_Vis: BioMAP Diversity Plus: 3C Assay for Morphology Visualization (AID 2283025); conditions: primary human endothelial cells (HUVEC);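 further: fitted both ways so gain or loss versus DMSO counts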;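 on AC50: light microscopy image of cell morphology used as background control; cells imaged 24 h after dosing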
Outline: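 Endothelial cells from human umbilical vein were treated with test chemicals for 24 h and inspected by light microscopy for changes in cell conformation.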

[2] = BSK_4H_SRB: Viability Assessment in the BioMAP Diversity Plus: 4H Assay (AID 2283027); conditions: primary human endothelial cells (HUVEC);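 further: cells exposed to compound for 24 h before staining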;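 on AC50: curves fitted both ways versus DMSO so AC50 may be loss or gain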
Outline: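 Human umbilical vein endothelial cells were dosed with chemical and, after 24 h, fixed with 10% TCA, stained with 0.1% sulforhodamine B, and read at 560 nm to give total protein as a cytotoxicity measure. Bidirectional fitting relative to DMSO control.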

[3] = BSK_BE3C_SRB: Viability Assessment in the BioMAP Diversity Plus: BE3C Assay (AID 2283028); conditions: primary human bronchial epithelial cells
Outline: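 Overt cytotoxicity was assessed as total protein in confluent human primary bronchial epithelial cultures 24 h after chemical addition, using 0.1% sulforhodamine B staining read at 560 nm.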

[4] = read-out: Thrombomodulin, THBD (gene 7056); test: BSK_3C_Thrombomodulin: BioMAP Diversity Plus: 3C Assay for Thrombomodulin Biomarker Activity (AID 2283029); conditions: primary human endothelial cells (HUVEC); actives raise or lower the signal
Outline: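 Thrombomodulin ELISA, human primary HUVEC, 24 h post-dose; data fitted in both directions relative to DMSO.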

[5] = read-out: Urokinase-type plasminogen activator receptor (uPAR), PLAUR (gene 5329); test: BSK_4H_uPAR: BioMAP Diversity Plus: 4H Assay for Urokinase-type plasminogen activator receptor (uPAR) Biomarker Activity (AID 2283030); conditions: primary human endothelial cells (HUVEC); actives raise or lower the signal
Outline: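 Chemicals are dosed onto human vascular endothelial primary cells (umbilical vein). After 24 h, uPAR is read by ELISA. Gain or loss of signal is fitted relative to DMSO.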

[6] = read-out: Vascular endothelial growth factor receptor 2 (Homo sapiens) (UniProt P35968); test: BSK_4H_VEGFRII: BioMAP Diversity Plus: 4H Assay for Vascular endothelial growth factor receptor 2 (VEGFR2) Biomarker Activity (AID 2283031); conditions: primary human endothelial cells (HUVEC); actives raise or lower the signal
Outline: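 VEGFRII levels on human vascular endothelial primary cells were determined by ELISA at 24 hours post-dosing, with gain- or loss-of-signal fitted against DMSO controls.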

[7] = read-out: Human Leukocyte Antigen - DR isotype (HLADR), HLA-DRA (gene 3122); test: BSK_BE3C_HLADR: BioMAP Diversity Plus: BE3C Assay for Human Leukocyte Antigen - DR isotype (HLADR) Biomarker Activity (AID 2283032); conditions: primary human bronchial epithelial cells; actives raise or lower the signal
Outline: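 Signal came from an ELISA for HLA-DR in human bronchial epithelial primary cells harvested 24 h after treatment; gain- and loss-of-signal fitting used DMSO controls as reference.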

[8] = read-out: Vascular cell adhesion molecule 1 (VCAM1), VCAM1 (gene 7412); test: BSK_4H_VCAM1: BioMAP Diversity Plus: 4H Assay for Vascular cell adhesion molecule 1 (VCAM1) Biomarker Activity (AID 2283033); conditions: primary human endothelial cells (HUVEC); actives raise or lower the signal
Outline: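 Endpoint derived from bidirectional fitting against DMSO controls of VCAM-1 ELISA signal in umbilical vein endothelial cells sampled at 24 h following treatment.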

[9] = read-out: Interferon-gamma inducible Protein 10 (IP10), CXCL10 (gene 3627); test: BSK_BE3C_IP10: BioMAP Diversity Plus: BE3C Assay for Interferon-gamma inducible Protein 10 (IP10) Biomarker Activity (AID 2283034); conditions: primary human bronchial epithelial cells; actives raise or lower the signal
Outline: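 Using primary human bronchial epithelial cultures, the assay captures IP-10 by ELISA one day (24 h) after exposure. Parallel SRB staining of total protein flags overt cytotoxicity. Fits run bidirectionally relative to DMSO.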

[10] = read-out: Monokine induced gamma interferon (MIG), CXCL9 (gene 4283); test: BSK_BE3C_MIG: BioMAP Diversity Plus: BE3C Assay for Monokine induced gamma interferon (MIG) Biomarker Activity (AID 2283035); conditions: primary human bronchial epithelial cells; actives raise or lower the signal;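 further: MIG protein measured by ELISA in BE3C cultures after 24 h of dosing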
Outline: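 ELISA read-out of MIG in human lung bronchial epithelial primary cultures, 24 h post-dosing. Bidirectional curve fit vs DMSO baseline.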

[11] = read-out: Transforming growth factor beta 1 (TGFb1), TGFB1 (gene 7040); test: BSK_BE3C_TGFb1: BioMAP Diversity Plus: BE3C Assay for Transforming growth factor beta 1 (TGFb1) Biomarker Activity (AID 2283036;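 further: TGF-b1 protein level measured by ELISA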); conditions: primary human bronchial epithelial cells; actives raise or lower the signal
Outline: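 In this human primary bronchial epithelial system, an ELISA quantified TGF-b1 one day after dosing. Endpoint changes in either direction were fitted relative to DMSO.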

[12] = read-out: Plasminogen activator inhibitor-1 (PAI1), SERPINE1 (gene 5054); test: BSK_BE3C_PAI1: BioMAP Diversity Plus: BE3C Assay for Plasminogen activator inhibitor-1 (PAI1) Biomarker Activity (AID 2283037); conditions: primary human bronchial epithelial cells; actives raise or lower the signal
Outline: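 PAI-1 biomarker levels in treated human bronchial epithelial cells are determined by ELISA at 24 h. Both increases and decreases relative to DMSO are fitted.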

[13] = read-out: urokinase plasminogen activator (uPA), PLAU (gene 5328); test: BSK_BE3C_uPA: BioMAP Diversity Plus: BE3C Assay for urokinase plasminogen activator (uPA) Biomarker Activity (AID 2283038); conditions: primary human bronchial epithelial cells; actives raise or lower the signal;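 further: uPA protein level quantified by ELISA in cell cultures; uPA read one day after compound addition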
Outline: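 Measured by ELISA: uPA from human primary bronchial epithelial cells 24 h after chemical treatment. Values derive from bidirectional curve fitting with DMSO serving as negative control. Total protein by SRB staining in parallel wells flagged overt cytotoxicity.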

[14] = read-out: Urokinase-type plasminogen activator receptor (uPAR), PLAUR (gene 5329); test: BSK_BE3C_uPAR: BioMAP Diversity Plus: BE3C Assay for Urokinase-type plasminogen activator receptor (uPAR) Biomarker Activity (AID 2283039); conditions: primary human bronchial epithelial cells; actives raise or lower the signal;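 further: uPAR protein level measured by ELISA on the cells; cells exposed to compound for one day before measurement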
Outline: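 A uPAR ELISA serves as the readout, taken 24 h after treating primary human bronchial epithelial cells. Responses in either direction are fitted against DMSO, which defines baseline activity.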

[15] = read-out: Interleukin-6 (IL6), IL6 (gene 3569); test: BSK_CASM3C_IL6: BioMAP Diversity Plus: CASM3C Assay for Interleukin-6 (IL6) Biomarker Activity for (AID 2283040); conditions: primary human coronary artery smooth muscle cells; actives raise or lower the signal
[16] = read-out: Tissue plasminogen activator (tPA), PLAT (gene 5327); test: BSK_BE3C_tPA: BioMAP Diversity Plus: BE3C Assay for Tissue plasminogen activator (tPA) Biomarker Activity (AID 2283041); conditions: primary human bronchial epithelial cells; actives raise or lower the signal;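 further: tPA level quantified by ELISA one day after compound addition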
Outline: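 Bidirectional curve fitting relative to DMSO defined activity, with tPA detected by ELISA in chemically treated human bronchial epithelial primary cells at 24 hours.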

[17] = read-out: Interleukin-8 (IL8), CXCL8 (gene 3576); test: BSK_CASM3C_IL8: BioMAP Diversity Plus: CASM3C Assay for Interleukin-8 (IL8) Biomarker Activity (AID 2283042); conditions: primary human coronary artery smooth muscle cells; actives raise or lower the signal;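 further: IL-8 protein level quantified by ELISA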
[18] = read-out: Human Leukocyte Antigen - DR isotype (HLADR), HLA-DRA (gene 3122); test: BSK_CASM3C_HLADR: BioMAP Diversity Plus: CASM3C Assay for Human Leukocyte Antigen - DR isotype (HLADR) Biomarker Activity (AID 2283043); conditions: primary human coronary artery smooth muscle cells; actives raise or lower the signal;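 further: cell-surface HLA-DR protein level quantified by ELISA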
[19] = read-out: Macrophage colony-stimulating factor (MCSF), CSF1 (gene 1435); test: BSK_CASM3C_MCSF: BioMAP Diversity Plus: CASM3C Assay for Macrophage colony-stimulating factor (MCSF) Biomarker Activity (AID 2283044); conditions: primary human coronary artery smooth muscle cells; actives raise or lower the signal;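 further: M-CSF protein amount quantified by ELISA after 24 h exposure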

Measured: AC50

Clc1cccc(Cl)c1Cl
inactive: [1] | [2] | [3] | [4] | [5] | [6] | [7] | [8] | [9] | [10] | [11] | [12] | [13] | [14] | [15] | [16] | [17] | [18] | [19]

Cc1cc(C)cc(C)c1
inactive: [1] | [2] | [3] | [4] | [5] | [6] | [7] | [8] | [9] | [10] | [11] | [12] | [13] | [14] | [15] | [16] | [17] | [18] | [19]

CCOC(=O)C(SP(=S)(OC)OC)c1ccccc1 (stereo not given)
active: [1] 37.5 µM | [2] 29.5 µM | [5] 20 µM | [8] 27.1 µM | [9] 20 µM | [18] 20 µM | [19] 20 µM
inactive: [3] | [4] | [6] | [7] | [10] | [11] | [12] | [13] | [14] | [15] | [16] | [17]

c1ccc2sc(SNC3CCCCC3)nc2c1
inactive: [1] | [2] | [3] | [4] | [5] | [6] | [7] | [8] | [9] | [10] | [11] | [12] | [13] | [14] | [15] | [16] | [17] | [18] | [19]

CCOC(=O)CCN(SN(C)C(=O)Oc1cccc2c1OC(C)(C)C2)C(C)C
active: [1] 20 µM | [8] 31 µM | [9] 14.1 µM | [18] 12.2 µM | [19] 20 µM
inactive: [2] | [3] | [4] | [5] | [6] | [7] | [10] | [11] | [12] | [13] | [14] | [15] | [16] | [17]
